In the library only some 8% were active in any assay of this set; here they are far more common.
FMDV antiviral = blocks foot and mouth disease virus; FMDV antiviral cell-based qHTS; Potency, µM (doses to about 57.9 µM), usual class: inhibitors; actives 1.2% (n = 410,000); AID 1159524; calls by dose curve; tested in HEK293T cells; note: read-out not given here; nearly all actives have a fitted effect of over 45% in size
MARV entry inh = inhibitors of Marburg virus binding or cell entry. AID 540276. Marburg virus pseudotyped entry inhibition, cell reporter. actives 1.8% (n = 300,000). Potency, µM (series often up to 37.8 µM), most hits filed as inhibitors; calls by dose curve; tested in HEK293 cells
LASV entry inh = Lassa virus entry inhibition | Lassa virus pseudotype entry inhibition, cell reporter | Potency, µM (doses to about 37.9 µM), most hits filed as inhibitors | actives 1.2% (n = 300,000) | AID 540256; calls by dose curve; tested in HEK293 cells; note: nearly all actives have a fitted effect of over 50% in size
HCV inh = blocks hepatitis C virus; Huh7.5.1 HCVcc-Cre infection, luciferase reporter, 44 h; Potency, µM (highest dose often 41.8 µM), usual class: inhibitors; actives 3.4% (n = 340,000); AID 651820; active = well fitted inhibition curve with a large enough effect; inconclusive = small, poorly fitted or top-dose-only effect, or another doubt; inactive = no such curve, though single readings can be large or run the other way
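HCVcc-Cre virus at an moi near 0.5 was added right after compound to cells cultured 4 h from seeding (1,000 cells/well). Luciferase activity was determined 44 h later, 15 min after substrate addition at RT.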
SARS PLP yeast = SARS-CoV PLP inhibition in yeast; Potency, µM (highest dose often 32.9 µM), hits mostly activators; actives 0.19% (n = 330,000); S. cerevisiae expressing SARS-CoV PLpro, growth rescue; AID 485353; calls by dose curve; note: nearly all actives have a fitted effect of over 55% in size
HCMV inh = blocks human cytomegalovirus replication; HFF cells, HCMV-luciferase reporter, 72 h; stronger effect = lower value; activity change, negative = inhibition, % at 57.5 µM; actives 4.5% (n = 410,000); in the data active = activity change below about -60%; inconclusive = no clear call, values can overlap the other calls; inactive = above about -39%
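Screen run at 2 compound doses on HFFs infected with reporter HCMV, MOI 1 PFU/cell. Luciferase activity from cell lysates at 72 h post infection gave inhibition relative to buffer-only and Salinomycin wells.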
Of the large screens only hits and unclear results are named; the others gave an inactive call.

CCOC(=O)c1nn(-c2ccc(F)cc2)c(C)c1C(C)=O	HCMV inh -79
CN(C)S(=O)(=O)c1cccc(NC(=O)c2ccc(COc3ccccc3)cc2)c1	FMDV antiviral 25µM, MARV entry inh 8.9µM, LASV entry inh inconclusive, HCV inh 10µM (no result: HCMV inh)
CC(NC(=O)/C=C/c1ccccc1)c1ccccc1 (stereo unspecified)	MARV entry inh inconclusive, LASV entry inh inconclusive
CCc1ccc(NC(=O)c2cnn(-c3ccccc3)c2C)cc1	MARV entry inh 10µM, LASV entry inh inconclusive, HCV inh inconclusive
Cc1ccccc1Cn1c(=O)n(CC2CCC(C(=O)N3CCC(C)CC3)CC2)c(=O)c2sccc21 (stereo unspecified)	FMDV antiviral inconclusive, LASV entry inh inconclusive, HCMV inh -75 (no result: MARV entry inh, HCV inh, SARS PLP yeast)
COc1ccc(C2/C=C\CN(C(=O)OCC3c4ccccc4-c4ccccc43)CC(=O)N2Cc2cccc(F)c2)cc1 (stereo unspecified)	HCV inh 10µM (no result: MARV entry inh, LASV entry inh)
NC1=NC(=Nc2ccccc2)c2ccccc21	FMDV antiviral inconclusive, MARV entry inh inconclusive, LASV entry inh 13µM
Cc1cc(=O)c(C(=O)O)nn1-c1ccc(Cl)cc1	none (no result: MARV entry inh, LASV entry inh)
S=c1sc2c(Cl)ncnc2n1-c1ccccc1	FMDV antiviral inconclusive, MARV entry inh 23µM, LASV entry inh 23µM, HCV inh 4µM
CCC1CN(CCNC(=O)c2cccc(C(=O)OC)c2)Cc2cc(OC)ccc2O1 (stereo unspecified)	none (no result: MARV entry inh, LASV entry inh, HCV inh, SARS PLP yeast, HCMV inh)
C[C@]12CCC3C(CC[C@@H]4CC(=O)CC[C@]34C)C1CC[C@@H]2O (stereo partly specified)	MARV entry inh inconclusive
O=C(Nc1cccc(/C=C/c2ccccn2)c1)c1cc(Cl)ccn1	HCV inh 5µM (no result: LASV entry inh)
O=C(CCC(=O)Nc1ccccc1)NNC(=O)C(c1ccccc1)c1ccccc1	LASV entry inh inconclusive
Cc1cc(CN2CCN(c3cccc(C)c3C)CC2)cs1	HCMV inh -69 (no result: MARV entry inh, HCV inh, SARS PLP yeast)
COc1ccc2nc(SCC(=O)NCc3ccccc3)[nH]c2c1	none (no result: MARV entry inh, LASV entry inh)
CCc1ccc(C(=O)COC(=O)c2nn(C)c(=O)c3ccccc23)cc1	none
CN(c1ccc(C(=O)Nc2cccc(O)c2)cc1)S(=O)(=O)c1ccccc1	MARV entry inh inconclusive, HCV inh inconclusive
C(=N\n1cnc2ccccc21)/c1cccnc1	LASV entry inh inconclusive
COc1ccc([C@H]2/C=C\CN(C(=O)CC(C)(C)C)[C@@H](C)C(=O)N2Cc2ccc(F)cc2)cc1	FMDV antiviral inconclusive, HCMV inh -60 (no result: MARV entry inh, LASV entry inh, SARS PLP yeast)
CCCn1c2ccccc2c2cnn(CC(=O)NCCCN3CCCC(C)C3)c(=O)c21 (stereo unspecified)	MARV entry inh inconclusive, HCV inh inconclusive, HCMV inh -65
Cc1ccc(-c2cn3c(n2)sc2cc(C(=O)NCCCc4ccccc4)ccc23)c(C)c1	none (no result: MARV entry inh, HCV inh, SARS PLP yeast, HCMV inh)
COC(=O)/C=C/[C@@H]1CCCN1c1ccc(OC)cc1	none (no result: FMDV antiviral, MARV entry inh, LASV entry inh, HCV inh, SARS PLP yeast)
COCc1ccc(C(=O)Nc2cccc(S(=O)(=O)N(C)c3ccccc3)c2)cc1	FMDV antiviral inconclusive, MARV entry inh inconclusive, LASV entry inh inconclusive, HCV inh 22µM, HCMV inh -96
COc1cccc(-c2c(-c3cc(OC)cc(OC)c3)n(C)c3ccc(-c4ccc(OC)nc4)cc23)c1	none (no result: LASV entry inh)
O=C(/C=C/Nc1ccccc1)C(F)(F)F	MARV entry inh inconclusive, HCMV inh -80
FC(F)(F)c1ccccc1-c1cc(NCc2cccs2)ncn1	none (no result: MARV entry inh, LASV entry inh, HCV inh, SARS PLP yeast, HCMV inh)
COCC(C)N1CC(O)=C(c2nc(-c3ccc(Cl)cc3)cs2)C1=N (stereo unspecified)	LASV entry inh inconclusive, HCV inh inconclusive
CSc1nc2c(=S)[nH]c(=S)[nH]c2s1	none (no result: MARV entry inh, LASV entry inh, HCV inh, SARS PLP yeast)
Cc1cc(N2CCN(C(C(=O)NC3CCCC3)C(C)C)CC2)c2ccccc2n1 (stereo unspecified)	none (no result: MARV entry inh, LASV entry inh, HCV inh, SARS PLP yeast)
CC(=O)c1ccccc1OCCCOc1cccc2cccnc12	HCV inh inconclusive, HCMV inh -83 (no result: MARV entry inh, LASV entry inh, SARS PLP yeast)
NC1=NC(=Nc2ccc(Br)cc2)c2ccccc21	MARV entry inh 7.1µM, LASV entry inh inconclusive, HCV inh inconclusive, HCMV inh -61
CCC1CCCCN1S(=O)(=O)c1ccc(NC(=O)c2cccnc2)cc1 (stereo unspecified)	LASV entry inh inconclusive (no result: HCV inh)
C[C@H]1CC[C@@]2(C)[C@@H](CC[C@@H]3[C@@H]2CC[C@]2(C)[C@@H](O)CC[C@@H]32)C1	HCMV inh -100 (no result: MARV entry inh, LASV entry inh)
CCOC(=O)c1nn(-c2ccc(C)cc2)c(C)c1C(C)=O	none (no result: SARS PLP yeast)
CN(C)c1nc(OCCOC(=O)c2ccccc2)nc(N(C)C)n1	HCV inh 25µM
COc1cccc(CN2CCC2(C)C(=O)Nc2cnc3ccccc3c2)c1F (stereo unspecified)	HCMV inh inconclusive (no result: MARV entry inh, LASV entry inh, HCV inh, SARS PLP yeast)
CC(=O)[C@@]1(O)CCC2C3CC[C@H]4C[C@@H](O)CC[C@]4(C)C3CC[C@@]21C (stereo partly specified)	none
CCOC(=O)Cn1c(CN2CCN(c3ccc(OC)cc3)CC2)nc2c1c(=O)[nH]c(=O)n2C	none (no result: HCV inh, SARS PLP yeast)
CCC(C(=O)Nc1cccc(S(=O)(=O)N(C)c2ccccc2)c1)c1ccccc1 (stereo unspecified)	MARV entry inh inconclusive, LASV entry inh 11µM, HCV inh inconclusive
CN(CC(=O)Nc1c(Cl)cccc1Cl)C(=O)c1ccccc1SCC(=O)N1CCCC1	none
COc1ccccc1NC(=O)CSc1ccc2nnc(CCNC(=O)c3ccccc3)n2n1	none
CCc1ccc(NC(=O)c2cc(C)nn2-c2ccccc2)cc1	LASV entry inh inconclusive, HCMV inh inconclusive
CCN(C(=O)c1cn(C)c(=O)c2ccccc12)c1cccc(C)c1	LASV entry inh inconclusive (no result: HCV inh, SARS PLP yeast)
C[C@]12CCC3C(CC[C@H]4C[C@@H](O)CC[C@]34C)C1CC[C@@]2(O)C(F)(F)F (stereo partly specified)	HCMV inh -61 (no result: FMDV antiviral, MARV entry inh, LASV entry inh)
CCOc1ccc2nc(NC(=O)c3nc(SCc4ccccc4C)ncc3Cl)sc2c1	none (no result: HCV inh, SARS PLP yeast)
COc1ccc(OC)c(C2Nc3c(C)cc(C)cc3-c3cc(C)nn32)c1 (stereo unspecified)	none (no result: HCV inh, SARS PLP yeast)
CCOC(=O)N1CCN(c2ncnc3c2[nH]c2ccc(F)cc23)CC1	FMDV antiviral 14µM, MARV entry inh inconclusive, HCV inh 8.9µM, HCMV inh -81
CCCCCCC(C)n1[nH]c(=O)c2c(C)cc(=O)[nH]c21 (stereo unspecified)	FMDV antiviral inconclusive, MARV entry inh inconclusive, HCMV inh -70
COc1ccc(C2/C=C\CN(C(=O)c3ccccc3)[C@H](Cc3ccccc3)C(=O)N2Cc2ccc(F)cc2)cc1 (stereo partly specified)	FMDV antiviral inconclusive, HCV inh inconclusive, HCMV inh -63 (no result: MARV entry inh, LASV entry inh)

High-throughput results (PubChem)
